HSP90 refold inh = inhibitors of HSP90 luciferase refolding in rabbit reticulocyte lysate | 290,000 compounds, 0.91% hits | inhibition, % at 5.6 µM | luciferase refolding luminescence, 3 h;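 active = inhibition above the screen-wide mean plus 3 SD, computed separately per campaign, cut at about 16% in these data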;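 note: inhibitors lower the luminescence because luciferase stays unfolded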
SENP6 block = SENP6 protease inhibition; Q9GZR1; Recombinant SENP6 catalytic domain, aminoluciferin luminescence; inhibition, % at 10 µM; 330,000 compounds, 1.8% hits; AID 2599;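 active = inhibition above about 50% at the single tested dose, limit read from the data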
SENP8 block-1 = SENP8 protease inhibition; inhibition, % at 10 µM; 330,000 compounds, 1.2% hits; purified SENP8, Z-RLRGG-aminoluciferin cleavage, luminescence; AID 2540; Q96LD8; in the data active = inhibition above about 50%
Target sequence (Q96LD8 whole entry, looked up): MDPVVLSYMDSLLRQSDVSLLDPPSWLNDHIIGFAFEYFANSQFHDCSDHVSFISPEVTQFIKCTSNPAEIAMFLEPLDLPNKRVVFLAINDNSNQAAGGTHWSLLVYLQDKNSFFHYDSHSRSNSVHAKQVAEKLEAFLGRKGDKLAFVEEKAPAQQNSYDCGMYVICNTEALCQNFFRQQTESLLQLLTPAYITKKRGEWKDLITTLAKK
SENP7 inh = blocks the human protease SENP7 | recombinant SENP7, Z-RLRGG-aminoluciferin luminescence, 40 min | inhibition, % at 5 µM | 330,000 compounds, 1.5% hits | AID 434973;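 active = inhibition above about 50% at the single test dose, limit read from the data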
Platelet DG rel = platelet dense granule release activity. inhibition, %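 (compounds screened at 7.5 µM in platelet-rich plasma)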. 300,000 compounds, 0.22% hits. human platelet-rich plasma, SFLLRN dense granule ATP release, luminescence;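 active = mean replicate score, as percent of positive control, at or above 50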
SENP8 block-2 = inhibitors of human SENP8 protease; recombinant SENP8, Nedd8 substrate fluorescence; inhibition, % at 20 µM; 360,000 compounds, 0.64% hits; AID 602440; in the data active = inhibition mostly above about 40%, no sharp cut-off; inactive = mostly below about 27%
HSP90 inh confirm = confirmation of HSP90 inhibitors. rabbit reticulocyte lysate, luciferase refolding luminescence, 3 h. shares compounds with HSP90 refold inh. inhibition, % at 5.9 µM. 2,300 compounds, 64% hits; in the data active = inhibition above about 18%
luciferase ctr = blocks native firefly luciferase in HSP90 counter-screen; purified native firefly luciferase, luminescence; inhibition, % at 5.9 µM; 2,300 compounds, 48% hits; shares compounds with HSP90 refold inh; AID 1847;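 active = inhibition above the mean inhibition of all tested sample wells plus 3 SD, cut at about 10% in these data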
Numbers stand for hits; . = inactive; / = no result given. Only some compounds are listed: those with a hit (about 2.8% of all), similar ones and a draw of the others.

SMILES	HSP90 refold inh	SENP6 block	SENP8 block-1	SENP7 inh	Platelet DG rel	SENP8 block-2	HSP90 inh confirm	luciferase ctr
CCOc1ccc(-c2nc(CN3CCCCC3CCn3cccn3)c(C)o2)cc1 (stereo unspecified)	18	.	.	.	.	.	36	.
OCCC1CN(Cc2ccc(Oc3ncccn3)cc2)CCN1Cc1ccc(F)c(F)c1 (stereo unspecified)	.	.	.	.	.	.	/	/
Cc1[nH]c2ccccc2c1/C=N/Nc1cccc(C(=O)O)c1	54	.	.	.	.	.	54	41
CC1(C)Cc2c(sc(NC(=O)C(=O)N3CCCCC3)c2C(=O)O)CO1	.	.	.	.	.	.	/	/
Cc1ccc(-c2noc(CSc3nnnn3C3CCCCC3)n2)cc1	.	.	.	.	.	.	/	/
CCCc1sc(N/N=C/c2ccccn2)nc1-c1ccc(F)cc1	63.9	.	.	.	.	.	.	.
COC(=O)c1cn[nH]c1NC(=S)Nc1ccc(Cl)c(Cl)c1	37	.	.	.	.	.	44	44
N#C/C(=N/Nc1ccc([N+](=O)[O-])cc1)C(=N)N1CCCCC1	.	/	/	/	.	.	/	/
C=CCc1cccc(C=Nc2cc(Br)ccc2O)c1O	44.1	.	.	.	.	.	80.3	.
O=C(O/N=C1\CCS(=O)(=O)c2sccc21)c1ccc(F)cc1	.	.	.	.	.	.	/	/
CCNC(=S)NNC(=O)c1cc(-c2cccc(OCC)c2)nc2ccccc12	.	.	.	.	.	.	/	/
CC(C)(C)CC(=O)O/N=C(\N)c1ccccn1	21	.	.	.	.	.	35	22
Nc1nc2ccc(-c3nc4ccccc4o3)cc2s1	.	.	.	.	.	.	/	/
O=C(NCCCN1CCCC1=O)c1cc(-c2cccnc2)nc2ccc(Cl)cc12	28	.	.	.	.	.	.	.
CCOc1ccccc1NC(=O)Nc1ccccn1	.	.	.	.	.	.	/	/
C=CCNc1nc(-c2ccc3c(c2)OCCO3)cs1	19	90	82	66	.	.	33	32
COC(=O)c1cc(NC(=O)CSc2ncn[nH]2)ccc1Cl	.	.	.	.	.	.	/	/
CCOc1ccc(Oc2nc(N(CC)CC)nc(N3CCOCC3)n2)nn1	17	.	.	.	.	.	.	.
O=C1C(Nc2ccccc2)=C/C(=N/S(=O)(=O)c2cccs2)c2ccccc21	37	/	/	/	.	83	94	.
O=C(O)c1cc(N/N=C/c2ccc3c(c2)OCCO3)ccc1Cl	39	/	/	/	/	.	87	82
CC1CC(C)CN(C(=O)CN(C)S(=O)(=O)c2ccc3c(c2)c(=O)n(C)c(=O)n3C)C1 (stereo unspecified)	.	.	.	.	.	.	/	/
COc1cccc(Nc2nc(-c3sc(N)nc3C)cs2)c1	17.1	.	.	.	.	.	.	.
Cn1c(-c2ccc(F)cc2)cnc1SCC(=O)N1CCCCC1	18	.	.	.	.	.	27	19
CCC(C)NC(=O)c1cc(-c2ccc3c(c2)OCO3)on1 (stereo unspecified)	.	.	.	.	.	.	/	/
CC(C)=CCC/C(C)=C/CC/C(C)=N/O	.	.	.	.	.	.	/	/
CCOc1ccc(-c2c(=O)n(OCc3ccc([N+](=O)[O-])cc3)c3ccccc3[n+]2[O-])cc1	.	.	.	.	.	/	/	/
Cc1ccnc(SC2CC(=O)N(c3ccc(C(C)C)cc3)C2=O)n1 (stereo unspecified)	32.3	.	.	.	.	.	.	.
COc1ccc(/C=N/Nc2nc3ccccc3[nH]2)c(OC)c1OC	27	.	.	.	.	.	54	62
O=C1C2C3C=CC(CC3)C2C(=O)N1/N=C/c1ccc(O)cc1 (stereo unspecified)	.	.	.	.	.	.	/	/
COc1ccc(N2CCC(CNC(=S)Nc3cccc(OC)c3)C2)cc1 (stereo unspecified)	18	.	.	.	.	/	.	.

Bioassay records as filed in PubChem BioAssay.
